# Experimental data taken from ChEMBL document CHEMBL1961873, “Compounds: GSK PKIS; Assays: Nanosyn kinase panel” (2012).
# Columns and labels:
# [1] = molecular target: Sphingosine kinase 1 (Homo sapiens) (UniProt Q9NYA1); details: at 1 µM;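 further: mean SPHK1 inhibition value reported from the GSK PKIS kinase panel screen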
# [2] = molecular target: T1, Sphingosine kinase 2 (Homo sapiens) (UniProt Q9NRA0); details: at 0.1 µM
# T1 sequence (whole entry): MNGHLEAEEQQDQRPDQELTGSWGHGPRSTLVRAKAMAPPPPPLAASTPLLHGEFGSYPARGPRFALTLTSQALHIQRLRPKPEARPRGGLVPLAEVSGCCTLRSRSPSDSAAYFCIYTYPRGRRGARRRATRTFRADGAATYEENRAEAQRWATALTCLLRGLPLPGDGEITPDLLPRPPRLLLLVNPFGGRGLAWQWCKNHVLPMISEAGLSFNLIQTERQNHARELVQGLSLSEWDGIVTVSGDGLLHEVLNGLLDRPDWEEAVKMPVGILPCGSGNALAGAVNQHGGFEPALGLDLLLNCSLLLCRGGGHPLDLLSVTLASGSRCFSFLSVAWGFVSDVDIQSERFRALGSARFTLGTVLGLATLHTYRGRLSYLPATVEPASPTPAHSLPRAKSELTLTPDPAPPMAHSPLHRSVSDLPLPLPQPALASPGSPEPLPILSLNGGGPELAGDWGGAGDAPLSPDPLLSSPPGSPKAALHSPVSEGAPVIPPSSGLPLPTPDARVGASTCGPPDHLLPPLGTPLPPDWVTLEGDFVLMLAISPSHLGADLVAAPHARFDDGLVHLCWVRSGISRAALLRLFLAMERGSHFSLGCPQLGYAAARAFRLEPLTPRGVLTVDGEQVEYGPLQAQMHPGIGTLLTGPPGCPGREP
# [3] = molecular target: T1, Sphingosine kinase 2 (Homo sapiens); details: at 1 µM
# [4] = molecular target: Casein kinase II subunit alpha (Homo sapiens) (UniProt P68400); details: at 0.1 µM
# Chain of Casein kinase II subunit alpha (Homo sapiens) (P68400 whole entry, looked up): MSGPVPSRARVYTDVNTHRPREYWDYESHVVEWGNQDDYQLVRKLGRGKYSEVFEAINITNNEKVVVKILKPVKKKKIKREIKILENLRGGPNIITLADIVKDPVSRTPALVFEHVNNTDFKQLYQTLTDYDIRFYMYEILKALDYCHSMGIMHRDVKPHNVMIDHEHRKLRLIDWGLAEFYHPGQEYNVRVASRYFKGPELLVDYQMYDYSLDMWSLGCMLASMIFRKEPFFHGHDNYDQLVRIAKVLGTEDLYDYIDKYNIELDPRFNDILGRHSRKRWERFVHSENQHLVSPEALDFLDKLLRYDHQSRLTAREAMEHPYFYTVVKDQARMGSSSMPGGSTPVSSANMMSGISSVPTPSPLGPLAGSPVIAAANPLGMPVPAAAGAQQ
# [5] = molecular target: Casein kinase II subunit alpha (Homo sapiens) (UniProt P68400); details: at 1 µM
# [6] = molecular target: T2, Inhibitor of nuclear factor kappa-B kinase subunit alpha (Homo sapiens) (UniProt O15111); details: at 0.1 µM
# T2 sequence (whole entry): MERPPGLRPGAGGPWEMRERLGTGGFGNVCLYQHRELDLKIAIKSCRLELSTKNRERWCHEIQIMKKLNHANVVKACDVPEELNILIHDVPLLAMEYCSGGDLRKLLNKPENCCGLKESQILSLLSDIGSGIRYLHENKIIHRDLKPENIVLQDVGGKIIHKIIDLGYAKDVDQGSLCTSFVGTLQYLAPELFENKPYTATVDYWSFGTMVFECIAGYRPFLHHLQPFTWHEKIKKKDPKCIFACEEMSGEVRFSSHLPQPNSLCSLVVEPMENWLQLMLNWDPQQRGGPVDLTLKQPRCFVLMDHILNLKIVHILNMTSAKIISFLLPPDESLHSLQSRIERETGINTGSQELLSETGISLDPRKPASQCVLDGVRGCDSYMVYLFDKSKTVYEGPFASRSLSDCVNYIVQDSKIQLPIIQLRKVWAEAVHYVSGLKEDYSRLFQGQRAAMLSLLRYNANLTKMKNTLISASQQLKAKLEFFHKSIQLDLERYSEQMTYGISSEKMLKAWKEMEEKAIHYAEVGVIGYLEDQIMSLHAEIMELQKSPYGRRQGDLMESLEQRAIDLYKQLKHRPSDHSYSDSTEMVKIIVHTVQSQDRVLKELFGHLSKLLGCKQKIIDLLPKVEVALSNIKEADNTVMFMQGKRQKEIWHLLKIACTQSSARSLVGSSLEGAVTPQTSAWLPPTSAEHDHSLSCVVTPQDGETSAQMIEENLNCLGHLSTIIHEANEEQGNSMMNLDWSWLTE
# [7] = molecular target: T2, Inhibitor of nuclear factor kappa-B kinase subunit alpha (Homo sapiens); details: at 1 µM
# [8] = molecular target: T3, Inhibitor of nuclear factor kappa-B kinase subunit beta (Homo sapiens) (UniProt O14920); details: at 0.1 µM
# T3 sequence (whole entry): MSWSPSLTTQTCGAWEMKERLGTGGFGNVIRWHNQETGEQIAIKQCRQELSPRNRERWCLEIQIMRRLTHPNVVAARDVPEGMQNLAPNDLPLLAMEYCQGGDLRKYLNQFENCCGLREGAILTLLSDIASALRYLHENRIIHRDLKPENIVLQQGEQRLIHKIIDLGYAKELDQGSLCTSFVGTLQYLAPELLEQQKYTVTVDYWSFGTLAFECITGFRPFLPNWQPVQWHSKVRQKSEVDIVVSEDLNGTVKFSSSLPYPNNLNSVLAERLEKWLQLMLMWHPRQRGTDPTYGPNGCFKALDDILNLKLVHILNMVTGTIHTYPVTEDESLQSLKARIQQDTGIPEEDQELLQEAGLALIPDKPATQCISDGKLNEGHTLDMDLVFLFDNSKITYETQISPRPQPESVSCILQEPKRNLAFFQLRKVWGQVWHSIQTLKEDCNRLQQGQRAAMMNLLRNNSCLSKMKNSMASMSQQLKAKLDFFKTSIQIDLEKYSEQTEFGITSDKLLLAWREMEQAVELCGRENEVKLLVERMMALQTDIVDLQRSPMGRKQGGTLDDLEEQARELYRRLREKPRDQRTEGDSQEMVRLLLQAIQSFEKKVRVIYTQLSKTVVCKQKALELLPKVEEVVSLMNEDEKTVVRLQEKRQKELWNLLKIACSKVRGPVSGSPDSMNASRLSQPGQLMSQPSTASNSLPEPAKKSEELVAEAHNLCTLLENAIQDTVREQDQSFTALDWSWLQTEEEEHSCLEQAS
# [9] = molecular target: T3, Inhibitor of nuclear factor kappa-B kinase subunit beta (Homo sapiens); details: at 1 µM
# [10] = molecular target: T4, Inhibitor of nuclear factor kappa-B kinase subunit epsilon (Homo sapiens) (UniProt Q14164); details: at 0.1 µM
# T4 sequence (whole entry): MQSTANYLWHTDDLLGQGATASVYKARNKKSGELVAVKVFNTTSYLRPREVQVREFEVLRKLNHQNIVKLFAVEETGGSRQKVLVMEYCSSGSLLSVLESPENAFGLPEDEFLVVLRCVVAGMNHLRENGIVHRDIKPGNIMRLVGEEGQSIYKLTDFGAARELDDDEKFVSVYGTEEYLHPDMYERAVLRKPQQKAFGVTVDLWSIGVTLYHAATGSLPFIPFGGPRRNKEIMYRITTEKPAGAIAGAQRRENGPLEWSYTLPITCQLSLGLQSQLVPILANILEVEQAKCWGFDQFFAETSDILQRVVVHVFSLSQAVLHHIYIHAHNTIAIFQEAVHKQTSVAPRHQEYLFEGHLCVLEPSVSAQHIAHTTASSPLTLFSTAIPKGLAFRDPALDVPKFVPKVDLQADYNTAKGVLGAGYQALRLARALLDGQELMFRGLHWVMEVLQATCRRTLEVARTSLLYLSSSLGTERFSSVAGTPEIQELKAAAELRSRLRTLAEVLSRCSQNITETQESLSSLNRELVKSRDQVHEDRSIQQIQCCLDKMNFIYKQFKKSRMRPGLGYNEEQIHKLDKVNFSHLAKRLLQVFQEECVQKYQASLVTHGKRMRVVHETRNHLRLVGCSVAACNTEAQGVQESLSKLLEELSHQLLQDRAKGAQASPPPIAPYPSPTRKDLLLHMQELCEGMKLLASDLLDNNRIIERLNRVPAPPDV
# [11] = molecular target: T4, Inhibitor of nuclear factor kappa-B kinase subunit epsilon (Homo sapiens); details: at 1 µM
# [12] = molecular target: T5, Serine/threonine-protein kinase Nek1 (Homo sapiens) (UniProt Q96PY6); details: at 0.1 µM
# T5 sequence (whole entry): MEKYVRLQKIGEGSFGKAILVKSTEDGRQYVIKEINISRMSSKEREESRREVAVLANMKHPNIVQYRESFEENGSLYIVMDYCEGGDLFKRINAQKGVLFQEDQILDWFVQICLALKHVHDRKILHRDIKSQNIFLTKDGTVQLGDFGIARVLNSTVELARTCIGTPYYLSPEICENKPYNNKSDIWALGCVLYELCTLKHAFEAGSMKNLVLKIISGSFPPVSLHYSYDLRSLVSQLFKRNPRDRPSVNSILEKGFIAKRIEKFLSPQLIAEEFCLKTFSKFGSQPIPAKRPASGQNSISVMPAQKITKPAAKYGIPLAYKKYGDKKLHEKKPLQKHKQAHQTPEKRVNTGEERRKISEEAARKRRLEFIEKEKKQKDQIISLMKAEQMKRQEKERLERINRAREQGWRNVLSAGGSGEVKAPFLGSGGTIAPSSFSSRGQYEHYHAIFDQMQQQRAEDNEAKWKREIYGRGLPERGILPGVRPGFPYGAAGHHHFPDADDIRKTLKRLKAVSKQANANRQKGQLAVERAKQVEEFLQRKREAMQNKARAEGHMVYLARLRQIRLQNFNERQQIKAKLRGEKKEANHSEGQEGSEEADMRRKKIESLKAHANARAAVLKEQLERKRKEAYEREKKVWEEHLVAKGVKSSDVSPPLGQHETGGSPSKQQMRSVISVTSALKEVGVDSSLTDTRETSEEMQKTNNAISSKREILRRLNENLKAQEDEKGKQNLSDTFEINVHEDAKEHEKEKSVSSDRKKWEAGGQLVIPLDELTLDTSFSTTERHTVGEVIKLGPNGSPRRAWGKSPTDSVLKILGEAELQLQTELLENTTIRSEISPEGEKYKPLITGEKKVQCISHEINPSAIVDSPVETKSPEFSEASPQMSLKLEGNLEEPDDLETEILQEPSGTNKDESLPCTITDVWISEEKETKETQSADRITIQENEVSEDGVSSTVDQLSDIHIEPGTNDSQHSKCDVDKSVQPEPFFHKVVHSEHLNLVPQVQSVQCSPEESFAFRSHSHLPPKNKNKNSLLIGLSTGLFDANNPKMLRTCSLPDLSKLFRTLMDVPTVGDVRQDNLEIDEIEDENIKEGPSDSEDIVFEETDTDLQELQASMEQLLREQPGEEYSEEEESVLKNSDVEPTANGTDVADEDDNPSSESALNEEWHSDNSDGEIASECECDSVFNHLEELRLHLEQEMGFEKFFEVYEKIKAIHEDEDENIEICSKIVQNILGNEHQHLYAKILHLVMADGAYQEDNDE
# [13] = molecular target: T5, Serine/threonine-protein kinase Nek1 (Homo sapiens); details: at 1 µM
# [14] = molecular target: T6, Serine/threonine-protein kinase Nek2 (Homo sapiens) (UniProt P51955); details: at 0.1 µM
# T6 sequence (whole entry): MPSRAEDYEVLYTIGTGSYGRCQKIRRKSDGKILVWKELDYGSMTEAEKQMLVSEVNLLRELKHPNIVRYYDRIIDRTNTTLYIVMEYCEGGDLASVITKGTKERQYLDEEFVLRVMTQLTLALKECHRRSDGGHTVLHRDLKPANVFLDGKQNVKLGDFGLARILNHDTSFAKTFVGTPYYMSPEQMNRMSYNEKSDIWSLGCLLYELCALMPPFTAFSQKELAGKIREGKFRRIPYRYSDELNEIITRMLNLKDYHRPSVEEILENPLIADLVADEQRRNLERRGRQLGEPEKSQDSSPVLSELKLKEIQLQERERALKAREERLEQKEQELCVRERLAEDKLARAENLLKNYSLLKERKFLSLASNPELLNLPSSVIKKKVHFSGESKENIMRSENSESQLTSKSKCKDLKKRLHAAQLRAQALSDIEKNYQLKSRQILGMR
# [15] = molecular target: T6, Serine/threonine-protein kinase Nek2 (Homo sapiens); details: at 1 µM
# [16] = molecular target: Serine/threonine-protein kinase Nek6 (Homo sapiens) (UniProt Q9HC98); details: at 0.1 µM
# Chain of Serine/threonine-protein kinase Nek6 (Homo sapiens) (Q9HC98 whole entry): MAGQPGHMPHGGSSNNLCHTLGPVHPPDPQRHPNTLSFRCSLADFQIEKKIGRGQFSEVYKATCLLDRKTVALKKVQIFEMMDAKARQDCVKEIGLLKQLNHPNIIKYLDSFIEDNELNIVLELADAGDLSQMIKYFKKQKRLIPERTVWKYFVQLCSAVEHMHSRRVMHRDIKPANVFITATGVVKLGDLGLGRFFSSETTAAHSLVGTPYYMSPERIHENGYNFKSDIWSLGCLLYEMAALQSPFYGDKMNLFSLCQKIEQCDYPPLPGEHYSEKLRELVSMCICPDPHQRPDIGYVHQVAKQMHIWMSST
# [17] = molecular target: Serine/threonine-protein kinase Nek6 (Homo sapiens) (UniProt Q9HC98); details: at 1 µM
# [18] = molecular target: Serine/threonine-protein kinase Nek7 (Homo sapiens) (UniProt Q8TDX7); details: at 0.1 µM
# Chain of Serine/threonine-protein kinase Nek7 (Homo sapiens) (Q8TDX7 whole entry, looked up): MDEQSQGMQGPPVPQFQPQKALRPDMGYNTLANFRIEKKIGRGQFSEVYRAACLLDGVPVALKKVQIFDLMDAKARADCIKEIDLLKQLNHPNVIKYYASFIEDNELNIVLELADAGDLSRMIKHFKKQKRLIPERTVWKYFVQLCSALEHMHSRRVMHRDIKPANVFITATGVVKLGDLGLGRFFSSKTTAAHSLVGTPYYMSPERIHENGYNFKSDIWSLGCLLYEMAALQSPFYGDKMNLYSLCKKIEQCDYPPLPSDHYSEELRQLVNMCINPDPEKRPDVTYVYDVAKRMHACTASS
# [19] = molecular target: Serine/threonine-protein kinase Nek7 (Homo sapiens) (UniProt Q8TDX7); details: at 1 µM
# [20] = molecular target: T7, Serine/threonine-protein kinase Nek9 (Homo sapiens) (UniProt Q8TD19); details: at 0.1 µM;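 further: reported value is the mean percent inhibition of NEK9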
# T7 sequence (whole entry): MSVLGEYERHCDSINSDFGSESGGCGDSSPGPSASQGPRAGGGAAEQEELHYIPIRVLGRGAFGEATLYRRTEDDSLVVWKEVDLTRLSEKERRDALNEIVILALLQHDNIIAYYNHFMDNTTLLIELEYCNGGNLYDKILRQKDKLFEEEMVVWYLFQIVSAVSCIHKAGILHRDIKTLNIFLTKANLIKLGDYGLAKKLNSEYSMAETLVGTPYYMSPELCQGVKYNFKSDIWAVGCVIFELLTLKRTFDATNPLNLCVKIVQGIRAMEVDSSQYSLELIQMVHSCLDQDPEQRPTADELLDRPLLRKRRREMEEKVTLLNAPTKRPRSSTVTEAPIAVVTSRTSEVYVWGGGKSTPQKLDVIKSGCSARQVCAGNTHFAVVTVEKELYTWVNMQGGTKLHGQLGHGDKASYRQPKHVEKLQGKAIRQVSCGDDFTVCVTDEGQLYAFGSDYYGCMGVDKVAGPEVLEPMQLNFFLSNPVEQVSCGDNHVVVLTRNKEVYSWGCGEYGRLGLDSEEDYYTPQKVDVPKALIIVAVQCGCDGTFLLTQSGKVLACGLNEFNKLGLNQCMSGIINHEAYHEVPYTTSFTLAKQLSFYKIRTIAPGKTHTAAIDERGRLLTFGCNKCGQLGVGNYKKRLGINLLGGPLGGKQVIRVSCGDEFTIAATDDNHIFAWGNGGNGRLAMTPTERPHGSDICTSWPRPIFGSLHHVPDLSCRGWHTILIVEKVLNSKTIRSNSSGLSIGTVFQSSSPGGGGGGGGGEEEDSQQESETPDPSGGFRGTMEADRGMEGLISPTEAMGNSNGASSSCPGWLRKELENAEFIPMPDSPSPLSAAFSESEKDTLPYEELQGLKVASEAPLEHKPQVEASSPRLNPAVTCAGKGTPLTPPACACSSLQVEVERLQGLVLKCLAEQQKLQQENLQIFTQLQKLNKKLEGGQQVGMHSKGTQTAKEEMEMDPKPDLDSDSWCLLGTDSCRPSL
# Chain of Sphingosine kinase 1 (Homo sapiens) (Q9NYA1 whole entry): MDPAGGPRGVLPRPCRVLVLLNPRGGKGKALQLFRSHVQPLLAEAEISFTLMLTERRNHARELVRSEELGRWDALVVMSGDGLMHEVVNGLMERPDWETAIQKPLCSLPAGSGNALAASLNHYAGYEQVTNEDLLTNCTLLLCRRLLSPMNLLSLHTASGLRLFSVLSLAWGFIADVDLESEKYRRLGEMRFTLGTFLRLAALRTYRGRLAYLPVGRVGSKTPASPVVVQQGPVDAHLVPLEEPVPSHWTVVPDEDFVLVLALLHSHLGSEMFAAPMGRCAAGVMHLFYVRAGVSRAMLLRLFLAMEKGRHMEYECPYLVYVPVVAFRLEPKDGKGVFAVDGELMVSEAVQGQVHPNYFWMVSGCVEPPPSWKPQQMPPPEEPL
smiles,measurement,setting,value
O=C1NC(=O)C(c2ccccc2Cl)=C1Nc1cccc(O)c1,inhibition,[1],-1.02%
same,inhibition,[2],0.69%
same,inhibition,[3],-0.36%
same,inhibition,[4],0.98%
same,inhibition,[5],0.1%
same,inhibition,[6],3.36%
same,inhibition,[7],1.21%
same,inhibition,[8],3.78%
same,inhibition,[9],3.39%
same,inhibition,[10],1.96%
same,inhibition,[11],5.16%
same,inhibition,[12],1.26%
same,inhibition,[13],2.01%
same,inhibition,[14],3.03%
same,inhibition,[15],3.05%
same,inhibition,[16],1.73%
same,inhibition,[17],-0.89%
same,inhibition,[18],4.66%
same,inhibition,[19],2.35%
same,inhibition,[20],2.76%
